Values joined by “and” are separate entries in the source; they are usually repeats but may differ in a detail not shown here. Equal values may be shown once. Records with an inconclusive call do not appear. Entries that show only a call come without a potency. More than one record can exist for a structure, and the calls need not agree. Active and inactive are the calls of the source. Unless noted, calls come from the whole dose curve; as a rule, active = well fitted curve in the direction sought with a large enough effect in the repeat runs; inconclusive = weak or mixed curves; inactive = no such curve, though single readings can be large; an effect the other way counts as inactive or inconclusive.
Tests used:
[1] = biological target: Aryl hydrocarbon receptor (Homo sapiens) (UniProt P35869); experiment: qHTS assay to identify small molecule that activate the aryl hydrocarbon receptor (AhR) signaling pathway (AID 743085); note: nearly all actives have a fitted effect of over 15% in size; note: potency is the fitted concentration of half-maximal effect;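 for activation: HG2L7.5c1 human HepG2 liver cells with stably integrated DRE-driven firefly reporter; series mostly up to about 70 µM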
Sequence of Aryl hydrocarbon receptor (Homo sapiens) (P35869 whole entry, looked up): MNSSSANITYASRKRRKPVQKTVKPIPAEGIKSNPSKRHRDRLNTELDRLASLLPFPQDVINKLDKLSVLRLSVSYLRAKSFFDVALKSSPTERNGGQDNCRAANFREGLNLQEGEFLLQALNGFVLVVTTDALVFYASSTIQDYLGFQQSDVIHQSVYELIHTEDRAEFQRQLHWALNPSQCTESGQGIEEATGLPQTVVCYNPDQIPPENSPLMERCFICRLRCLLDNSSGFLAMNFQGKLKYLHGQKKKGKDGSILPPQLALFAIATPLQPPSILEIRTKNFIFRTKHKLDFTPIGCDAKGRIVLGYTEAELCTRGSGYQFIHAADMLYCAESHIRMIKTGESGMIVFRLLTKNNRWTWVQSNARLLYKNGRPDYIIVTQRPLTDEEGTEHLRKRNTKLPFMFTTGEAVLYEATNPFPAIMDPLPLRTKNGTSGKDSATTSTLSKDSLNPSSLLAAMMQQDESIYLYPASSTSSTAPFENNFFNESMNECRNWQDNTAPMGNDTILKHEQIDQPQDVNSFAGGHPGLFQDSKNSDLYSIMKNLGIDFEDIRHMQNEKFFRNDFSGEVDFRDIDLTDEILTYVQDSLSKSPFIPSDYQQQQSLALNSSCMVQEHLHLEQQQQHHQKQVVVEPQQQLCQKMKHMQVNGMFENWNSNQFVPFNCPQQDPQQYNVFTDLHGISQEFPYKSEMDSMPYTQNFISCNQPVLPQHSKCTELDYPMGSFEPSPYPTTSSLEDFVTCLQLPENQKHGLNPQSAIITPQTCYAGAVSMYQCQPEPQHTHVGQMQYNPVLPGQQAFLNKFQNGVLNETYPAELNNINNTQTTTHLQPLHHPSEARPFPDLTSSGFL
In short: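 HepG2 cells (HG2L7.5c1) stably carrying a firefly luciferase reporter driven by 20 dioxin responsive elements were exposed to compound for 24 h at 37C after a 5 h settling period; luminescence rise (ONE-Glo) indicated activation.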

[2] = qHTS assay to identify small molecule that activate the aryl hydrocarbon receptor (AhR) signaling pathway - cell viability counter screen (AID 743086); note: nearly all actives have a fitted effect of over 45% in size; note: potency is the fitted concentration of half-maximal effect
In short: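 HepG2-AhR-luc (HG2L7.5c1) cells, 4000/well, were preincubated 5 h at 37C, exposed to compound in qHTS format for 24 hr at 37C, then given CellTiter-Fluor for 30 min; viability was read as fluorescence in the reporter wells.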

[3] = biological target: Peroxisome proliferator-activated receptor gamma (Homo sapiens) (UniProt P37231); experiment: qHTS assay to identify small molecule antagonists of the peroxisome proliferator-activated receptor gamma (PPARg) signaling pathway (AID 743191; calls by dose curve; note: series mostly up to about 63 µM; nearly all actives have a fitted effect of over 30% in size)
Sequence of Peroxisome proliferator-activated receptor gamma (Homo sapiens) (P37231 whole entry, looked up): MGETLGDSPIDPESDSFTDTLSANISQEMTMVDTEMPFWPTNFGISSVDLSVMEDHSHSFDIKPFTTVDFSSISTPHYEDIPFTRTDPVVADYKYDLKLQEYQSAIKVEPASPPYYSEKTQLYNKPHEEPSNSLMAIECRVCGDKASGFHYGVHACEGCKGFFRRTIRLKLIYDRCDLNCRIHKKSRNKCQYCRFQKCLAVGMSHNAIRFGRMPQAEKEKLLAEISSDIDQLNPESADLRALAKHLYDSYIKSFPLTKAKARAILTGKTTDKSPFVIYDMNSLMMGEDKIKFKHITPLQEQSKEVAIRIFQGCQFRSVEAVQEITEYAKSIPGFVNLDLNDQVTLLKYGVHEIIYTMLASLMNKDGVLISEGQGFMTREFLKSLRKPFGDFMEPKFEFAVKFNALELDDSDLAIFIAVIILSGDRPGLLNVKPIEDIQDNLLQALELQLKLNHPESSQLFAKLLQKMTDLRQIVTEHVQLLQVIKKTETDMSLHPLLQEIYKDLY
In short: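 GeneBLAzer PPARg UAS-bla HEK293H cells carrying a UAS-driven beta-lactamase reporter were plated at 3000 cells/well, preincubated 5 h at 37C, then given compound for 17 h at 37C; LiveBLAzer B/G FRET substrate was read after 1 h at room temperature.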

[4] = qHTS assay to identify small molecule antagonists of the peroxisome proliferator-activated receptor gamma (PPARg) signaling pathway - cell viability counter screen (AID 743194); note: nearly all actives have a fitted effect of over 55% in size; note: potency is the fitted concentration of half-maximal effect
In short: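 PPARg-UAS-bla HEK293H cells were plated, rested 5 h at 37 C, then treated with compounds plus rosiglitazone (50 nM final) for 17 h at 37 C; viability was then read by CellTiter-Glo luminescence after 30 min at room temperature.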

[5] = qHTS assay for small molecule agonists of the antioxidant response element (ARE) signaling pathway - cell viability counter screen (AID 743203; calls by dose curve; note: nearly all actives have a fitted effect of over 55% in size; note: potency is the fitted concentration of half-maximal effect)
In short: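 Viability counter screen: CellTiter-Glo luminescence, read after 30 min at room temperature, in ARE-bla HepG2 wells. Compound exposure lasted 16 h at 37C/5% CO2, following a 5 h pre-incubation of the cells after plating.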

[6] = qHTS assay for small molecule activators of the heat shock response signaling pathway - cell viability counter screen (AID 743209); note: nearly all actives have a fitted effect of over 50% in size
In short: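 Cytotoxicity counter screen run in the same wells as the heat-shock bla reporter assay: HeLa HSE-bla cells, 5 h compound exposure at 37 C, viability read by CellTiter-Glo luminescence.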

[7] = qHTS assay to identify small molecule agonists of the peroxisome proliferator-activated receptor delta (PPARd) signaling pathway - cell viability counter screen (AID 743211); note: nearly all actives have a fitted effect of over 55% in size; note: potency is the fitted concentration of half-maximal effect
In short: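 PPARd-bla HEK293H cells (UAS-beta-lactamase reporter) were treated with compounds for 17 h at 37 C. Viability was then read in the same wells by CellTiter-Glo luminescence after 30 min at room temperature.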

[8] = biological target: Peroxisome proliferator-activated receptor delta (Homo sapiens) (UniProt Q03181); experiment: qHTS assay to identify small molecule agonists of the peroxisome proliferator-activated receptor delta (PPARd) signaling pathway (AID 743212; calls by dose curve)
Sequence of Peroxisome proliferator-activated receptor delta (Homo sapiens) (Q03181 whole entry, looked up): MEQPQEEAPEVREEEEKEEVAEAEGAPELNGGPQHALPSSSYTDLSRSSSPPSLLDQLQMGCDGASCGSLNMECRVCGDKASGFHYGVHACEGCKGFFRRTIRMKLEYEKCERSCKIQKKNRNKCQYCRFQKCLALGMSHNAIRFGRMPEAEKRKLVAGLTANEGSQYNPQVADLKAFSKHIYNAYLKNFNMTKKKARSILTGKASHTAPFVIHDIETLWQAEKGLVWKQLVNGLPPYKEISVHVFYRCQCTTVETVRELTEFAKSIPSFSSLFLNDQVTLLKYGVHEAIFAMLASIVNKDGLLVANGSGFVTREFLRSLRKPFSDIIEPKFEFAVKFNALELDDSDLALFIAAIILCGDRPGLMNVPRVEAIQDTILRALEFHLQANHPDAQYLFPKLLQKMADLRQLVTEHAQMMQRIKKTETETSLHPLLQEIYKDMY
In short: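 Cells expressing a UAS-driven beta-lactamase reporter (PPARd-bla HEK293H) were given test compounds after a 5 h settle and kept at 37 C. Reporter activity was then measured as FRET fluorescence using LiveBLAzer B/G substrate.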

[9] = qHTS assay to identify small molecule antagonists of the peroxisome proliferator-activated receptor delta (PPARd) signaling pathway - cell viability counter screen (AID 743213); note: nearly all actives have a fitted effect of over 50% in size; note: potency is the fitted concentration of half-maximal effect
In short: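 PPARd-bla HEK293H cells were treated with compounds plus agonist L165041 (300 nM final) for 17 h at 37 C. Viability was then read in the same wells by CellTiter-Glo luminescence after 30 min at room temperature.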

[10] = qHTS assay to identify small molecule agonists of the farnesoid-X-receptor (FXR) signaling pathway - cell viability counter screen (AID 743218); note: nearly all actives have a fitted effect of over 45% in size; note: potency is the fitted concentration of half-maximal effect
In short: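 Viability counter screen in the same wells: CellTiter-Glo luminescence, 30 min room-temperature incubation, measured after the beta-lactamase read. Cells were GeneBLAzer FXR-UAS-bla HEK 293T, compound-treated 16 h at 37C.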

[11] = qHTS assay to identify small molecule antagonists of the farnesoid-X-receptor (FXR) signaling pathway - cell viability counter screen (AID 743221; active = well fitted cell-killing curve with a large enough effect in the repeat runs, not every such curve was filed as active; note: nearly all actives have a fitted effect of over 50% in size; note: potency is the fitted concentration of half-maximal effect)
In short: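 FXR-UAS-bla HEK 293T cells were treated with test compounds plus chenodeoxycholic acid (50 uM final) for 16 h at 37 C. Cell viability in the same wells was then read as CellTiter-Glo luminescence after 30 min at room temperature.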

[12] = biological target: Vitamin D3 receptor (Homo sapiens) (UniProt P11473); experiment: qHTS assay to identify small molecule agonists of the vitamin D receptor (VDR) signaling pathway (AID 743222; calls by dose curve)
Sequence of Vitamin D3 receptor (Homo sapiens) (P11473 whole entry, looked up): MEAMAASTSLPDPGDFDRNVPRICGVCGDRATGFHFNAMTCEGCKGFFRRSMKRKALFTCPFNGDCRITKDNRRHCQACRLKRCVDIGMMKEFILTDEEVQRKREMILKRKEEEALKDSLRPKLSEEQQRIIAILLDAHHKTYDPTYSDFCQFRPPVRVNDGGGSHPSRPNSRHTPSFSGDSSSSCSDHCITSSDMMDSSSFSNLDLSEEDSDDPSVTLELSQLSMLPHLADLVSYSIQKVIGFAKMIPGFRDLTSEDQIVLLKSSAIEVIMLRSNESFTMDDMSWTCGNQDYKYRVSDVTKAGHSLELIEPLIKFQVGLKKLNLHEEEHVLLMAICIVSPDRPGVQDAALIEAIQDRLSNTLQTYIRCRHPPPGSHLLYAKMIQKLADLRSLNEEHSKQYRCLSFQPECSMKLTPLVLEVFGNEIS
In short: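 Agonist mode, beta-lactamase reporter: fluorescence from LiveBLAzer B/G FRET substrate (2 h, room temperature) read after 16 h compound treatment at 37 C of VDR-bla cells, which were pre-incubated 4 h after seeding.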

[13] = qHTS assay to identify aromatase inhibitors - cell viability counter screen (AID 743084);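 note: cells stimulated with testosterone during compound exposure; nearly all actives have a fitted effect of over 55% in size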; note: potency is the fitted concentration of half-maximal effect
[14] = biological target: Peroxisome proliferator-activated receptor gamma (Homo sapiens) (UniProt P37231); experiment: qHTS assay to identify small molecule agonists of the peroxisome proliferator-activated receptor gamma (PPARg) signaling pathway (AID 743094; active = well fitted activation curve with a large enough effect in the signal ratio in the repeat runs, not every such curve was filed as active; the % refers to the signal ratio)
In short: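 Agonist activity was taken from a beta-lactamase reporter (FRET substrate, 1 h at room temperature) in HEK293H cells carrying a PPARg UAS-bla construct. Compounds in DMSO were incubated 17 h at 37C after a 5 h cell pre-incubation.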

[15] = qHTS assay for small molecule activators of the heat shock response signaling pathway (AID 743210; active = well fitted activation curve with a large enough effect in the signal ratio in the repeat runs, with a control signal flat, not every such curve was filed as active; the % refers to the signal ratio;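 note: HeLa cells with beta-lactamase reporter driven by heat shock elements; series mostly up to about 63 µM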)
In short: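 Activation of heat shock element-controlled beta-lactamase expression is measured in HeLa cells by LiveBLAzer FRET fluorescence, with compound exposure lasting 5 h at 37 C and substrate loading 2.5 h at room temperature.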

[16] = biological target: Bile acid receptor (Homo sapiens) (UniProt Q96RI1); experiment: qHTS assay to identify small molecule antagonists of the farnesoid-X-receptor (FXR) signaling pathway (AID 743217; active = well fitted inhibition curve with a large enough effect in the signal ratio in the repeat runs, not every such curve was filed as active; the % refers to the signal ratio)
Sequence of Bile acid receptor (Homo sapiens) (Q96RI1 whole entry, looked up): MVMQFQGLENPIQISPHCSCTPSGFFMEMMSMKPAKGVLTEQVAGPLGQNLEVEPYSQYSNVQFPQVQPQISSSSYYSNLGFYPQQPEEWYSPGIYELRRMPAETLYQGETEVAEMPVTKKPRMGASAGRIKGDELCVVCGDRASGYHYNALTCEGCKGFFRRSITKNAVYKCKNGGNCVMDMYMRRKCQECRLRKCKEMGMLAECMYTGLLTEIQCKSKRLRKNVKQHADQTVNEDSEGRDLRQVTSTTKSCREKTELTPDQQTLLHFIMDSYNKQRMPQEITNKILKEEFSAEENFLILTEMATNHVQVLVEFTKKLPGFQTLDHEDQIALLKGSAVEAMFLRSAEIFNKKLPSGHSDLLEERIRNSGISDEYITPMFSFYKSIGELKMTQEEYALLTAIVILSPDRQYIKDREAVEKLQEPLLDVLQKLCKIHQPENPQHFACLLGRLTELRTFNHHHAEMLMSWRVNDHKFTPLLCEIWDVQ
In short: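 Antagonist mode: chenodeoxycholic acid at 50 uM final stimulates a UAS-driven beta-lactamase reporter in HEK 293T FXR-bla cells during 16 h, 37C compound exposure. Read-out is FRET substrate fluorescence after 2 h at room temperature.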

[17] = biological target: Bile acid receptor (Homo sapiens) (UniProt Q96RI1); experiment: qHTS assay to identify small molecule agonists of the farnesoid-X-receptor (FXR) signaling pathway (AID 743220; active = well fitted activation curve with a large enough effect in the signal ratio in the repeat runs, not every such curve was filed as active; the % refers to the signal ratio)
In short: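 FXR-UAS-bla HEK 293T cells carrying a UAS-driven beta-lactamase reporter were plated for 5 h at 37C/5% CO2, then exposed to DMSO-dissolved Tox21 10K compounds for 16 h at 37C. A LiveBLAzer B/G FRET substrate was loaded for 2 h at room temperature before fluorescence reading.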

[18] = biological target: Vitamin D3 receptor (Homo sapiens) (UniProt P11473); experiment: qHTS assay to identify small molecule antagonists of the vitamin D receptor (VDR) signaling pathway (AID 743223; active = well fitted inhibition curve with a large enough effect in the signal ratio in the repeat runs, not every such curve was filed as active; the % refers to the signal ratio)
In short: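 VDR-bla cells were plated, incubated 4 h at 37C, then given compound and 1alpha,25-dihydroxyvitamin D3 (3 nM final). After 16 h at 37C, LiveBLAzer B/G FRET substrate was added for 2 h at room temperature and fluorescence read.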

[19] = qHTS assay for small molecule agonists of the antioxidant response element (ARE) signaling pathway (AID 743202; active = well fitted activation curve with a large enough effect in the signal ratio in the repeat runs, not every such curve was filed as active; the % refers to the signal ratio; note: potency is the fitted concentration of half-maximal effect)
In short: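 Steps: seed ARE-bla HepG2 cells (2,000/well); incubate 5 h at 37 C; add compounds by pin tool; incubate 16 h at 37 C; add FRET substrate; read fluorescence after 2 h at RT.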

[20] = biological target: Peroxisome proliferator-activated receptor delta (Homo sapiens) (UniProt Q03181); experiment: qHTS assay to identify small molecule antagonists of the peroxisome proliferator-activated receptor delta (PPARd) signaling pathway (AID 743215; active = well fitted inhibition curve with a large enough effect in the signal ratio in the repeat runs, not every such curve was filed as active; the % refers to the signal ratio;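 note: cells stimulated with agonist L165041 at 300 nM final during compound exposure; series mostly up to about 62 µM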)
In short: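 Agonist L165041 (300 nM final) added with compound to PPARd-bla HEK293H UAS-bla reporter cells; 17 h incubation at 37 C. Read-out: LiveBLAzer FRET substrate, 2 h at room temperature, fluorescence intensity.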

SMILES | Potency [1] | Potency [2] | Potency [3] | Potency [4] | Potency [5] | Potency [6] | Potency [7] | outcome [8] | Potency [9] | Potency [10] | Potency [11] | outcome [12] | Potency [13] | Potency [14] | Potency [15] | Potency [16] | outcome [17] | outcome [18] | Potency [19] | Potency [20]
Nc1ncn([C@@H]2O[C@H](CO)[C@@H](O)[C@H]2O)c(=O)n1 | inactive | 5.31 µM (active) | inactive | inactive | inactive | inactive | inactive | inactive | inactive | inactive | inactive | inactive | – | – | – | – | – | – | – | –
Cc1cccc(N(C)C(=S)Oc2ccc3ccccc3c2)c1 | – | inactive | – | inactive | inactive | inactive | – | – | inactive | inactive | inactive | inactive | inactive | inactive | inactive | inactive | inactive | inactive | – | –
O=C(COc1ccc(Cl)cc1)N1CCN(Cc2ccc3c(c2)OCO3)CC1 | inactive | – | – | – | inactive | inactive | inactive | inactive | inactive | – | inactive | inactive | inactive | – | inactive | – | – | inactive | 15.4 µM (active) and 29.8 µM (active) | inactive
CCCCc1oc2ccccc2c1C(=O)c1cc(I)c(OCCN(CC)CC)c(I)c1 | – | inactive | – | 13.9 µM (active) | 34.6 µM (active) | inactive | 22.1 µM (active) and 16.8 µM (active) | – | 15.6 µM (active) and 23.7 µM (active) | 34.9 µM (active) and 18.8 µM (active) | 34.9 µM (active) and 29.8 µM (active) | – | inactive and 43.6 µM (active) | – | – | – | inactive | inactive | – | –
Cc1ccc(C(=O)c2cc(O)c(O)c([N+](=O)[O-])c2)cc1 | inactive | – | – | – | 9.69 µM (active) | inactive | inactive | – | inactive | inactive | inactive | – | inactive | – | inactive | – | – | inactive | – | –
Cn1cnc([N+](=O)[O-])c1Sc1ncnc2nc[nH]c12 | inactive and 19.2 µM (active) | – | – | – | 0.382 µM (active) | inactive | inactive | inactive | inactive | inactive | inactive | – | inactive | inactive | – | – | – | – | – | inactive

From PubChem BioAssay (Tox21)
